Among the data in PubChem BioAssay AID1851 (National Center for Advancing Translational Sciences (NCATS), 2009) are AC50 and activity, negative = inhibition values, retold here.

Out of some 16,000 compounds screened, about 5,700 (36%) were called active. Another 24% or so got no clear call; they are omitted. The call rests on the fitted dose curve; in most records, active means well fitted curve in the direction sought with a large enough effect; inconclusive means small, poorly fitted or top-dose-only effect, or effect the other way; inactive means no such curve, though single readings can be large or run the other way. The list shows a part of the results.

The term AC50 denotes the concentration giving half of the maximal activity seen.
On the % scale 0 is the no-effect control and ±100 the full control effect.

For the assay, the target named is Cytochrome P450 1A2 (Homo sapiens) (UniProt P05177). The assay can be described thus: Cytochrome panel assay with activity outcomes. The following applies: recombinant CYP, pro-luciferin dealkylation, luminescence, p450-cyp1a2; series mostly up to 57.1 µM.
Chain of Cytochrome P450 1A2 (Homo sapiens) (P05177 whole entry, looked up): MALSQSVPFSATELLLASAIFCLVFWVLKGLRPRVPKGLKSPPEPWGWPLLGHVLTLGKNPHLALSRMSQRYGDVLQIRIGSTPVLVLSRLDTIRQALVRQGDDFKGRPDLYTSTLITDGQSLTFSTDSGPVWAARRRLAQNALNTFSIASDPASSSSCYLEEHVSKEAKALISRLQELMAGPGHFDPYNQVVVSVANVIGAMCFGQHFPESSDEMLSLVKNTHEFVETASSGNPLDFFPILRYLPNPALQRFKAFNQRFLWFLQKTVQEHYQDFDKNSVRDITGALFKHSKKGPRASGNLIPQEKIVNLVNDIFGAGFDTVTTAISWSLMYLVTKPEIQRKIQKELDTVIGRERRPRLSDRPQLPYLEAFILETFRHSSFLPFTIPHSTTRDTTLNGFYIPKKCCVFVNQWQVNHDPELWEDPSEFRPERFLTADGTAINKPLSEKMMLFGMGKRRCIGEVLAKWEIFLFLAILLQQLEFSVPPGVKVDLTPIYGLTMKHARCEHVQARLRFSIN
For `FC(F)(F)c1ccccc1-c1cc(NCc2ccccc2)ncn1`, the half-maximal activity concentration (AC50) is 12.6 µM (active). For the molecule `COCCn1c(=O)c(CCc2ccccc2)nc2cncnc21`, the AC50 is 10 µM (active). With `O=C(NCCCCc1ccccc1)C1CC(c2ccccc2[N+](=O)[O-])=NO1` (stereo not drawn), the AC50 was 2.24 µM (active). Same read-out and setting: the value for `O=C1C2ON(c3ccccc3)C(c3ccncc3)C2C(=O)N1c1ccccc1` (stereo not drawn) was “inactive”. With `Cc1cccc(NC(=O)c2cc(=O)c3ccccc3o2)n1`, the AC50 is 2 µM (active).

Take `CC(C)NC(=O)C(C)n1cccc1C(=O)c1ccccc1` (stereo not drawn): the AC50 is 25.1 µM (active).

Turning to `C[C@@](N)(C(=O)O)c1ccc(S(=O)(=O)O)cc1`, the AC50 entry was “inactive”. Turning to `C#CCCCO/N=C1/C[C@@H](O)[C@@H](O)[C@@H]2[C@H]3C(=O)N(c4ccc(F)cc4F)C(=O)[C@@H]3CC[C@H]12`, the activity, negative = inhibition is -9.85% [at 11.4 µM] (inactive). Take `CCc1cc2c(nc1CC)CCN(CC/C(C)=N/OC[C@H]1O[C@H](c3ccccc3)C=C[C@@H]1Oc1ccc(OC)cc1)C2`: the activity, negative = inhibition was 0.11% [at 11.4 µM] (inactive). On to `COc1ccc(C(=O)N2CC3(CC(c4ccc(Cl)cc4)=NO3)C[C@H]2C(=O)NCC(N)=O)cc1` (stereo partly drawn), for which the AC50 result was “inactive”.

Take `Cn1c(=O)c2c(nc(N3CCN(c4ccccn4)CC3)n2Cc2ccc(Cl)cc2Cl)n(C)c1=O`: the AC50 result was “inactive”. As to `O=S(=O)(c1ccccc1)N1CCC2(CCCN(Cc3ccncc3)C2)CC1`, the AC50 is 12.6 µM (active). Take `Cc1cc(NCCO)c2ccccc2n1`: the AC50 result is “inactive”. Same read-out and setting: the value for `Cc1cccc(NC(=S)NC(=O)c2cccs2)n1` was 0.794 µM (active).

Turning to `NC(=O)c1cc[n+](CC2=C(C(=O)[O-])N3C(=O)[C@@H](NC(=O)Cc4cccs4)[C@@H]3SC2)cc1`, the AC50 entry was “inactive”. With `CC[C@H]1CN(C)[C@H]2Cc3c([nH]c4ccccc34)C(=O)C[C@H]1[C@H]2C(=O)OC`, the activity, negative = inhibition was -10.5% [at 11.4 µM] (inactive). On the same count and under the same terms, as for `C[C@@](N)(/C=C\c1ccccc1)C(=O)O`, the figure is -17.1% [at 11.4 µM] (inactive); as for `O=C(O)CCSC1=NCCN1`, -7.93% [at 11.4 µM] (inactive). As for `CC(C)(C)c1nnc(NC(=O)NS(=O)(=O)c2ccccc2)s1`, the AC50 result was “inactive”. For the molecule `CC(C)c1ccc(N(C(=O)C(F)(F)F)C(C(=O)NC2CCCCC2)c2ccncc2)cc1` (stereo not drawn), the AC50 entry is “inactive”. On the same count and under the same terms, as for `Cc1ccccc1NC(=O)/C(=C/c1ccccc1)c1ccccc1`, the figure is 5.01 µM (active). On to `C=CCNc1nc(SCC=C)nc2ccsc12`, for which the AC50 is 0.501 µM (active).

As to `COc1ccc(C(=O)N2CCC3(CC2)CN(c2ccncc2)C3)cc1`, the AC50 result was “inactive”. `C[C@@H]1O[C@@H](O)[C@@H](O)[C@H](O)[C@H]1O`: the activity, negative = inhibition is -2.48% [at 11.4 µM] (inactive).

With `CCOC(=O)CNc1c(-c2ccccc2)nc2ccc(Cl)cn12`, the AC50 is 1.58 µM (active). On the same count and under the same terms, the value for `Cc1cnc(CNc2ncncc2-c2ccccc2CN(C)C)cn1` was 12.6 µM (active); that for `CC(=O)NNc1cccc(Cl)n1` was “inactive”.

On to `COC(=O)C/C=C\[C@@H](C)[C@@H](/C=N\O[C@@H](C)CN1CCCCc2nc(C)c(C)cc21)NS(=O)(=O)c1ccc(C)cc1`, for which the activity, negative = inhibition is -4.63% [at 11.4 µM] (inactive). Regarding `Cc1cc(C)n(-c2nnc(C)n2/N=C/c2ccccc2OCc2ccccc2Cl)n1`, the AC50 is 2 µM (active). For `O=C(O)Cc1ccc(O)c(O)c1`, the AC50 result was “inactive”.

For the molecule `Cn1cccc1C(=O)C(=O)Nc1cccc(Cl)c1Cl`, the AC50 is 17.8 µM (active). The same measure, in the same setting: as for `COc1ccc(CNc2ncnc3ccc(-c4c(C)noc4C)cc23)c(OC)c1`, the figure is 15.8 µM (active); as for `Cc1ccc([N+](=O)[O-])cc1N=C(c1cccc([N+](=O)[O-])c1)N1CCOCC1`, “inactive”. The same measure, in the same setting: the value for `O=C1CSC2(CCN(CCCN3c4ccccc4Sc4ccc(Cl)cc43)CC2)N1` was 3.16 µM (active). The same measure, in the same setting: the value for `CC(C)C[C@H]1C(=O)N2CCC[C@@H]2[C@]2(O)O[C@](NC(=O)[C@@H]3C=C4c5cccc6[nH]c(Br)c(c56)C[C@H]4N(C)C3)(C(C)C)C(=O)N12` was “inactive”; that for `COc1ccc(NC(=O)N2CCCC3(CCN(C(=O)c4ccco4)CC3)C2)cc1` was “inactive”. Take `COc1ccccc1CNc1ncnc2ccc(-c3cccc(C#N)c3)cc12`: the AC50 was 0.251 µM (active). Turning to `CN(Cc1cnc2nc(N)nc(N)c2n1)c1ccc(C(=O)N[C@H](CCC(=O)O)C(=O)O)cc1`, the AC50 result was “inactive”. On to `Cc1cc(C(C)(C)C)c(OCCCN2CCOCC2)c(C(C)(C)C)c1`, for which the activity, negative = inhibition was -17.7% [at 2.29 µM] (inactive). As to `CCSc1nc2c(c(=O)[nH]1)C(c1ccncc1)C(C(=O)OC(C)C)=C(C)N2` (stereo not drawn), the AC50 was 15.8 µM (active). For the molecule `Cc1ccc(NCCC(=O)c2ccc(Cl)cc2)cc1C`, the AC50 was 0.631 µM (active). As to `O=c1cnc2cncnc2n1Cc1ccccc1`, the AC50 is 25.1 µM (active). Still for that read-out and setting: as for `NCCC(=O)NCCc1cnc[nH]1`, the entry is “inactive”; as for `CCc1ccc(-c2csc(NC(=O)C3CCCO3)c2C(=O)OC(C)C)cc1` (stereo not drawn), 7.08 µM (active). `O=C(CSc1nc(-c2ccccc2)cs1)N1CCc2ccccc21`: the AC50 was 2.51 µM (active). For the molecule `N=C1CCC[C@@H]1C(=S)SCCC(N)=O`, the AC50 is 3.16 µM (active). Still for that read-out and setting: the value for `Cc1ccc(NS(=O)(=O)c2ccccc2Cl)c2c1CC(C)(C)O2` was 1.26 µM (active). For the molecule `CCc1c(C)c(C#N)c2nc3ccccc3n2c1Nc1c(C)n(C)n(-c2ccccc2)c1=O`, the AC50 result is “inactive”. The same measure, in the same setting: the value for `O=C1CC(N2CCN(CCc3ccccn3)CC2)C(=O)N1c1ccc(Cl)cc1` (stereo not drawn) was “inactive”.

As for `CCC(C)(C)N=C(NC#N)Nc1cccnc1`, the half-maximal activity concentration (AC50) is 12.6 µM (active). The same measure, in the same setting: as for `CC(C)Nc1nc(NC(C)(C)C)nc(Oc2ccc(=O)n(-c3ccccc3)n2)n1`, the entry is “inactive”; as for `O=C(Nc1ccccc1)N1CCC2(CC1)CCN(C(=O)c1cnccn1)CC2`, “inactive”.

For the molecule `CNc1ncnc2ccc(-c3cccc(OC)c3)cc12`, the AC50 is 0.501 µM (active). As to `CCOc1ccc(NC(=O)c2oc3ccccc3c2NC(=O)CC)cc1`, the AC50 is 2 µM (active). Take `Cc1ccccc1N1CCN(S(=O)(=O)C[C@@]23CC[C@H](C[C@H]2NC(=O)[C@@H](N)CCS(C)(=O)=O)C3(C)C)CC1`: the AC50 result is “inactive”.

In the case of `CCOC(=O)c1cncc(C(=O)O)c1`, the AC50 entry is “inactive”. `COCC(C)NCc1cccc([N+](=O)[O-])c1` (stereo not drawn): the AC50 result was “inactive”. Consider `CCOC(=O)N1CCC(NC(=O)c2cc(S(=O)(=O)N3CCCC3)cn2C)CC1`, for which the AC50 result was “inactive”. Regarding `CSc1cccc(NC(=O)Nc2ccc(Cl)cc2)c1`, the AC50 is 5.01 µM (active).

Consider `CCc1c(C)nc(N)n2c(SCC(=O)Nc3ccccc3)nnc12`, for which the AC50 result is “inactive”. Still for that read-out and setting: as for `Cn1c(=O)[nH]c2ncn(C)c2c1=O`, the entry is “inactive”; as for `CC(=O)N1N=C(c2cccc([N+](=O)[O-])c2)OC1c1ccccc1Cl` (stereo not drawn), 14.1 µM (active); as for `CC(C)=CC(=O)Nc1nnc(C(C)C)s1`, 15.8 µM (active). Still for that read-out and setting: as for `COc1ccc2[nH]c(=O)c(NC(N)=S)nc2c1`, the figure is 3.55 µM (active). Same read-out and setting: the value for `COCCn1c(=O)c(-c2ccc(F)c(F)c2)nc2cncnc21` was 0.251 µM (active). As to `Cc1ccc(CS(=O)(=O)CCC(=O)NCCCN2CCCC2)cc1`, the AC50 entry was “inactive”. Consider `N#Cc1cccc(-c2nc(NCc3cccnc3)c3ccccc3n2)c1`, for which the AC50 is 0.251 µM (active). On the same count and under the same terms, the value for `Cc1cc2ccccc2n1CCNC(=O)C1CCCC1` was 1 µM (active). The same measure, in the same setting: the value for `Cn1c(=O)c(-c2ccccc2)nc2cnc(Nc3ccccc3)nc21` was 15.8 µM (active); that for `Cc1c(NC(=O)C(Sc2ccccc2)c2ccccc2)cccc1[N+](=O)[O-]` (stereo not drawn) was “inactive”; that for `CC(C)(CS)C(=O)N1CCC[C@H]1C(=O)O` was “inactive”. `COCC(=O)N1CCC[C@@]2(CCN(C(=O)Nc3cccc(F)c3)C2)C1`: the AC50 entry is “inactive”. Consider `COC(=O)c1c(NC(=O)CC2Nc3ccccc3NC2=O)sc(C)c1C` (stereo not drawn), for which the AC50 was 10 µM (active).

Consider `Cc1ccccc1C(=O)NNC(=O)c1ccoc1C`, for which the AC50 result is “inactive”. As to `COc1cc2cc3c4cc(OC)c(OC)cc4cc[n+]3c(C)c2cc1OC`, the AC50 result is “inactive”. Regarding `O=C(O)/C=C\c1cnc[nH]1`, the AC50 entry is “inactive”. Still for that read-out and setting: the value for `Cn1c(=O)c2c(ncn2CCO)n(C)c1=O` was “inactive”. As for `CC1(C)Cc2ccccc2C(N/N=C/c2cccc(F)c2)=N1`, the AC50 was 11.2 µM (active). On the same count and under the same terms, as for `Cc1ccccc1-n1ncc2c(SCC(=O)N3c4ccccc4CC3C)ncnc21` (stereo not drawn), the entry is “inactive”; as for `Cc1cc(C(=O)O)c(=O)[nH]c1C`, “inactive”.

Turning to `COc1ccc(CNc2nc(-c3cccc(NS(C)(=O)=O)c3)nc3ccccc23)c(OC)c1`, the AC50 is 15.8 µM (active). On the same count and under the same terms, the value for `COC(=O)C(C(=O)OC)C(C[N+](=O)[O-])c1ccc(OC)c(OC)c1` (stereo not drawn) was “inactive”; that for `O=C(COc1ccc(Cl)cc1)Nc1ccc(N2CCN(C(=O)c3ccco3)CC2)cc1` was “inactive”; that for `O=c1[nH]c(=O)n([C@@H]2C[C@H](O)[C@H](CO)O2)cc1I` was “inactive”.

As to `CC(C)CC(C(=O)NCC1CCCO1)N(C(=O)Cn1nnc(-c2ccc(F)cc2)n1)c1cccc(C(F)(F)F)c1` (stereo not drawn), the AC50 entry is “inactive”. Still for that read-out and setting: as for `COc1ccc(CNc2ncncc2-c2ccc(C(=O)N(C)C)cc2)c(OC)c1`, the figure is 15.8 µM (active); as for `C=CCNC(=S)N1CCN(c2ncc3c(=O)c(C(=O)O)cn(CC)c3n2)CC1`, “inactive”. `Fc1ccc(C(OCCCc2cnc[nH]2)c2ccc(F)cc2)cc1`: the half-maximal activity concentration (AC50) was 0.1 µM (active). On the same count and under the same terms, as for `Cc1cc(N)c2ccccc2[n+]1CCCCCCCCCCCCCC[n+]1c(C)cc(N)c2ccccc21`, the entry is “inactive”; as for `N#CCCn1c(=O)c(CCc2ccccc2)nc2cnc(Nc3ccccc3)nc21`, “inactive”; as for `COC(=O)[C@H]1C[C@@H]1[C@H](NC(=O)c1ccccc1)c1ccccc1`, 15.8 µM (active). On the same count and under the same terms, as for `O=C(CC(=O)NN=C1CCCC1)NCCc1ccccc1`, the entry is “inactive”; as for `CCN(CC)C(=O)Cn1cnc([N+](=O)[O-])n1`, “inactive”; as for `COc1ncc2nc(-c3ccc(Cl)cc3)c(=O)n(C[C@H]3CCCO3)c2n1`, 0.501 µM (active). Still for that read-out and setting: the value for `O=S(=O)(c1ccccc1)c1cnc(-c2cccnc2)nc1-c1ccc(Cl)cc1Cl` was 8.91 µM (active); that for `O=c1c(-c2ccccc2)nc2cnc(N3CCOCC3)nc2n1C[C@H]1CCCO1` was 3.16 µM (active). As to `COc1ccc(-n2c(=O)cnc3cnc(Oc4ccccc4)nc32)cc1`, the AC50 is 15.8 µM (active). The same measure, in the same setting: the value for `Cc1noc(C)c1C(=O)N1CCC[C@@]2(CCN(C(=O)NC(C)C)C2)C1` was “inactive”.
